Drawing on PubChem BioAssay (NCI), this text covers growth for eight molecules.

Assay in all cases: NCI-60 one-dose screen, 48 h (100 = growth as untreated, 0 = no growth, -100 = all killed)
One assay relates to NCI-H23 lung. Conditions: 10 µM unless noted.
The subject of the next assay is NCI-H226 lung. Conditions: 10 µM unless noted.
A further assay relates to NCI-H322M lung. The note with it: 10 µM unless noted.
The next assay has as its system HOP-62 NSCLC. The note with it: 10 µM unless noted.
In another assay the test system is NCI-H460 lung. The note with it: 10 µM unless noted.
A further assay deals with HOP-92 NSCLC. The note with it: 10 µM.
Another assay concerns NCI-H522 lung. Conditions: 10 µM unless noted.
The test system of a further assay is A549/ATCC NSCLC. Conditions: 10 µM unless noted.
Another assay has as its system 786-0 renal. Conditions: 10 µM unless noted.
A further assay relates to COLO 205 colon. Conditions: 10 µM unless noted.
A further assay relates to DU-145 prostate. The note with it: 10 µM unless noted.
The next assay has as its system K-562 leukemia. Conditions: 10 µM unless noted.
The next assay deals with MALME-3M melanoma. The note with it: 10 µM unless noted.
A further assay deals with MDA-MB-231 breast. Conditions: 10 µM unless noted.
In a further assay the test system is RXF 393 renal. The note with it: 10 µM unless noted.
The test system of the next assay is SF-268 CNS. The note with it: 10 µM unless noted.
The test system of another assay is SF-295 CNS. The note with it: 10 µM unless noted.
For a further assay, the system named is SF-539 CNS. Conditions: 10 µM unless noted.
The subject of the next assay is UACC-257 melanoma. Conditions: 10 µM unless noted.

The panel holds about 83,000 compounds, 20% with a hit somewhere; the sample as a whole holds those more often.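 Step 1: grow cells in 96-well plates. Step 2: add test compound at a single concentration. Step 3: incubate 48 h. Step 4: record percent growth.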 A number with no mark means an inactive call. The source made the active and inactive calls. Rule for the calls: active = growth percent below 10; inactive = the rest.

Take `O=C(/C=C/c1ccc(F)cc1)c1ccc(O)cc1`: the growth is 95.6% in the assay on NCI-H23 lung; 105% in the assay with NCI-H226 lung; 121% in the assay on NCI-H322M lung; 107% with HOP-62 NSCLC; 103% in the assay on NCI-H460 lung; 109% with HOP-92 NSCLC. Further, the growth in the assay with NCI-H522 lung is 90.1%; with A549/ATCC NSCLC, 92.2%; in the assay on 786-0 renal, 95.2%; in the assay on COLO 205 colon, 112%; with DU-145 prostate, 95.5%; with K-562 leukemia, 58.7%. Further, the growth is 118% in the assay with MALME-3M melanoma; 100% in the assay on MDA-MB-231 breast; 105% in the assay with RXF 393 renal; 101% in the assay with SF-268 CNS; 104% in the assay with SF-295 CNS; 93.7% in the assay on SF-539 CNS. Besides, the growth in the assay with UACC-257 melanoma is 95.5%.

On to `Cn1ccnc1C(=O)/C=C/C=C/c1ccc(C(=O)Nc2ccc(F)cc2)cc1`, for which the growth in the assay on NCI-H23 lung is 18.2%; in the assay with NCI-H226 lung it was 54.7%; with NCI-H322M lung it was 61.1%; with HOP-62 NSCLC, 44.7%; with NCI-H460 lung, 34.2%; with HOP-92 NSCLC, 82.9%. The growth in the assay on NCI-H522 lung is 4.66% (active); in the assay with A549/ATCC NSCLC, 56.7%; in the assay on 786-0 renal, 22.8%; in the assay on COLO 205 colon, 32.8%; with DU-145 prostate, 18.8%; in the assay on K-562 leukemia it was 12.6%. Moreover, the growth with MALME-3M melanoma is 19.9%; in the assay with MDA-MB-231 breast it was 12.3%; in the assay with RXF 393 renal it was -25.1% (active); in the assay on SF-268 CNS, 22%; in the assay with SF-295 CNS it was 59%; in the assay with SF-539 CNS, -25.4% (active). Further, the growth in the assay on UACC-257 melanoma is 46.8%.

For the molecule `NS(=O)(=O)c1ccc(-n2cc(CN3CCNCC3)nn2)cc1`, the growth was 106% in the assay with NCI-H23 lung; 101% with NCI-H226 lung; 113% in the assay with NCI-H322M lung; 102% in the assay on HOP-62 NSCLC; 108% in the assay with NCI-H460 lung; 113% in the assay with HOP-92 NSCLC. The growth in the assay with NCI-H522 lung was 98.4%; in the assay with A549/ATCC NSCLC, 110%; in the assay on 786-0 renal it was 99.4%; in the assay with COLO 205 colon, 116%; in the assay on DU-145 prostate, 111%; in the assay on K-562 leukemia, 95.9%. Further, the growth with MALME-3M melanoma is 112%; in the assay on MDA-MB-231 breast, 105%; in the assay with RXF 393 renal, 111%; in the assay with SF-268 CNS it was 102%; in the assay on SF-295 CNS, 106%; with SF-539 CNS, 98.7%. The growth with UACC-257 melanoma was 111%.

For the molecule `NS(=O)(=O)c1ccc(Nc2nc(N/N=C/CCc3ccccc3)nc(Nc3ccccc3)n2)cc1`, the growth is 104% in the assay with NCI-H23 lung; 104% in the assay with NCI-H226 lung; 108% in the assay on NCI-H322M lung; 108% in the assay with HOP-62 NSCLC; 104% in the assay with NCI-H460 lung; 97.4% in the assay with HOP-92 NSCLC. Besides, the growth in the assay with NCI-H522 lung was 87.1%; in the assay on A549/ATCC NSCLC, 106%; in the assay on 786-0 renal, 93.6%; with COLO 205 colon, 105%; with DU-145 prostate, 109%; with K-562 leukemia it was 96.7%. Also, the growth in the assay with MALME-3M melanoma was 113%; in the assay with MDA-MB-231 breast, 97.5%; with RXF 393 renal it was 96%; in the assay on SF-268 CNS it was 107%; in the assay on SF-295 CNS it was 106%; with SF-539 CNS, 98.3%. Moreover, the growth in the assay with UACC-257 melanoma was 112%.

For `NS(=O)(=O)c1ccc(Nc2nc(N/N=C/c3c[nH]c4ccccc34)nc(Nc3ccccc3)n2)cc1`, the growth with NCI-H23 lung is 47.1%; with NCI-H226 lung, 42%; with NCI-H322M lung it was 54.4%; with HOP-62 NSCLC, 63.8%; with NCI-H460 lung, 41.2%; in the assay with HOP-92 NSCLC, 61.4%. Further, the growth in the assay on NCI-H522 lung was 31.6%; with A549/ATCC NSCLC, 78.3%; with 786-0 renal, 41.8%; in the assay on COLO 205 colon, 40.9%; in the assay with DU-145 prostate it was 43.4%; in the assay on K-562 leukemia, 23%. Moreover, the growth is 46.1% with MALME-3M melanoma; 48.8% with MDA-MB-231 breast; -25.2% (active) with RXF 393 renal; 59.2% in the assay on SF-268 CNS; 31.5% in the assay with SF-295 CNS; 47.6% in the assay on SF-539 CNS. For the same molecule, in the assay on UACC-257 melanoma, the growth was 63.1%.

Take `COc1ccc(N2CCN(C3=C(Cl)C(=O)C(C)=C(C)C3=O)CC2)cc1`: the growth in the assay on NCI-H23 lung is 106%; in the assay on NCI-H226 lung it was 99.2%; with NCI-H322M lung it was 106%; in the assay with HOP-62 NSCLC it was 91.5%; in the assay with NCI-H460 lung, 104%; with HOP-92 NSCLC, 102%. The growth with NCI-H522 lung was 92.3%; in the assay with A549/ATCC NSCLC, 108%; in the assay on 786-0 renal, 118%; with COLO 205 colon it was 125%; in the assay on DU-145 prostate, 108%; in the assay on K-562 leukemia it was 83.1%. The growth is 110% in the assay with MALME-3M melanoma; 88.2% in the assay with MDA-MB-231 breast; 153% in the assay with RXF 393 renal; 105% with SF-268 CNS; 108% in the assay on SF-295 CNS; 105% with SF-539 CNS. Besides, the growth in the assay on UACC-257 melanoma was 102%.

`Fc1ccc(-c2cc3nc(C(Cl)Cl)nc(-c4ccco4)n3n2)cc1`: the growth in the assay with NCI-H23 lung was 37.3%; in the assay on NCI-H226 lung, 93.2%; with NCI-H322M lung, -22.3% (active); in the assay on HOP-62 NSCLC it was -18.8% (active); in the assay with NCI-H460 lung it was -17.3% (active); in the assay with HOP-92 NSCLC, -15.1% (active). Moreover, the growth was 89.9% in the assay with NCI-H522 lung; -20.1% (active) with A549/ATCC NSCLC; 33.2% in the assay with 786-0 renal; -45.4% (active) with COLO 205 colon; -48.2% (active) in the assay with DU-145 prostate; 33.4% in the assay on K-562 leukemia. For the same molecule, the growth with MALME-3M melanoma was 93.3%; in the assay on MDA-MB-231 breast, -26.2% (active); in the assay with RXF 393 renal, -65.6% (active); in the assay with SF-268 CNS, 3.07% (active); with SF-295 CNS it was -9.65% (active); in the assay with SF-539 CNS, -43.4% (active). For the same molecule, the growth with UACC-257 melanoma is 30.8%.

In the case of `C=C1CC[C@@H]2[C@](C)(CO)[C@H](O)CC[C@@]2(C)[C@@H]1C/C(O)=C1\CCOC1=O`, the growth with NCI-H23 lung was 104%; in the assay on NCI-H226 lung, 108%; with NCI-H322M lung it was 103%; with HOP-62 NSCLC, 102%; in the assay with NCI-H460 lung, 103%; with HOP-92 NSCLC, 101%. Moreover, the growth with NCI-H522 lung was 82.5%; in the assay on A549/ATCC NSCLC, 96%; in the assay on 786-0 renal it was 111%; with COLO 205 colon, 130%; in the assay with DU-145 prostate it was 102%; in the assay with K-562 leukemia, 73.1%. Further, the growth was 105% in the assay on MALME-3M melanoma; 110% with MDA-MB-231 breast; 123% with RXF 393 renal; 98.8% with SF-268 CNS; 103% in the assay on SF-295 CNS; 108% with SF-539 CNS. Besides, the growth in the assay on UACC-257 melanoma was 93.1%.
